FH mod: Identification of activators of human fumarate hydratase by quantitative high-throughput screening | Fumarate hydratase, mitochondrial (Homo sapiens), P07954 | FH coupled MDH/diaphorase resazurin fluorescence, 15 min | Potency, µM (series often up to 79.9 µM), without a hit: top-dose activity change, negative = inhibition, most hits filed as inhibitors | actives 0.22% (n = 54,000); note: potency is the fitted concentration of half-maximal effect; % is set by controls: 0 for no effect and ±100 for the full control effect; the screen sought activators but most active calls are inhibition curves; nearly all actives have a fitted effect of over 45% in size
NTMT1 inh: blocks human N-terminal methyltransferase 1 activity; Q9BV86; NTMT1 MTase-Glo SAH luminescence, purified enzyme; Potency, µM (top dose mostly 114 µM), without a hit: at the highest dose activity change, negative = inhibition, actives largely listed as inhibitors; actives 2.5% (n = 59,000); AID 1645870;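 note: potency is the fitted concentration of half-maximal effect; plate controls were DMSO vehicle for no effect and no enzyme for full effect; nearly all actives have a fitted effect of over 65% in size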
Target sequence (Q9BV86 whole entry, looked up): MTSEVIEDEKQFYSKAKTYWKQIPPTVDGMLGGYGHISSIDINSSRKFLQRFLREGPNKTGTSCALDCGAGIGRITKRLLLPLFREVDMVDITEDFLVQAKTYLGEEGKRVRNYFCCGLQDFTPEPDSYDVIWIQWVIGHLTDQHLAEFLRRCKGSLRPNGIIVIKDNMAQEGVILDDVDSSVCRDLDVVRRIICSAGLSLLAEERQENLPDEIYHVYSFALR
DYRK1A inh-1: inhibitors of human DYRK1A kinase. actives 80% (n = 100). AID 2705. recombinant DYRK1A, Kinase-Glo ATP depletion luminescence. shares compounds with NTMT1 inh. Potency, µM (titrated, usually from 76.9 µM), without a hit: top-dose activity change, negative = inhibition, actives largely listed as inhibitors
CLK4 inh-1: CLK4 kinase inhibition, SAR round 2; shares compounds with NTMT1 inh; recombinant Clk4, Kinase-Glo ATP luminescence, 4.5 h; Potency, µM (titrated, usually from 76.9 µM), for the others: at the highest dose activity, negative = inhibition, actives largely listed as inhibitors; actives 90% (n = 90); AID 493204
CLK4 inh-2: CLK4 kinase inhibition, SAR round 2. shares compounds with NTMT1 inh. Reaction Biology kinase assay, 10 uM ATP. Potency, µM, most hits filed as inhibitors. actives 100% (n = 65). AID 504421; calls by dose curve
DYRK1A inh-2: DYRK1A kinase inhibition | actives 90% (n = 65) | Potency, µM, usual class: inhibitors | shares compounds with NTMT1 inh | AID 504424 | Reaction Biology kinase assay, 10 uM ATP;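 active = compounds that showed inhibition of Dyrk1a and received a fitted potency; inactive = compounds that showed no inhibition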
CLK2 RBC: inhibitors of human CLK2 kinase; shares compounds with NTMT1 inh; Reaction Biology kinase assay, 10 uM ATP; Potency, µM, usual class: inhibitors; actives 90% (n = 65); AID 504427;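 active = compound that inhibits Clk2 kinase in the dose series, with an IC50 potency reported; inactive = no inhibition seen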
CLK3 inh: inhibitors of human CLK3 kinase; shares compounds with NTMT1 inh; recombinant CLK3 kinase assay, 10 uM ATP; Potency, µM, most hits filed as inhibitors; actives 40% (n = 65);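 active = compounds that inhibited Clk3 enough in the ten-dose series to give a half-maximal potency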
DYRK1B RBC: blocks human DYRK1B kinase activity | Potency, µM, usual class: inhibitors | actives 80% (n = 65) | Recombinant Dyrk1b kinase assay, 10 uM ATP | shares compounds with NTMT1 inh | AID 504429;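 active = compounds whose dose response shows an inhibitor phenotype against the kinase Dyrk1b; inactive = compounds showing no inhibitor phenotype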
CLK1 inh: CLK1 kinase inhibition; AID 504430; shares compounds with NTMT1 inh; Potency, µM, actives largely listed as inhibitors; actives 90% (n = 65); recombinant Clk1 kinase assay, 10 uM ATP;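 active = compounds that block the splicing kinase Clk1 enough to give a fitted half-inhibition concentration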
HSD17B4 inh: inhibits human HSD17B4, off-target for HPGD inhibitors; purified HSD17B4, estradiol/NAD+, NADH fluorescence; actives 10% (n = 230); shares compounds with NTMT1 inh; Potency, µM (titrated, usually from 57.1 µM), for inactives: at the highest dose activity change, negative = inhibition, actives largely listed as inhibitors; AID 743187
ALDH1A1 counter: inhibits human ALDH1A1, off-target for HPGD inhibitors. recombinant ALDH1A1, NADH fluorescence, propionaldehyde/NAD+. actives 93% (n = 230). shares compounds with NTMT1 inh. Potency, µM (highest dose often 57.1 µM), for the others: top-dose activity change, negative = inhibition, usual class: inhibitors
NNMT inh: blocks human NNMT methyltransferase; shares compounds with NTMT1 inh; NNMT MTase-Glo luminescence, SAH detection; Potency, µM (top dose mostly 57.1 µM), for the others: top-dose activity, negative = inhibition, usual class: inhibitors; actives 10% (n = 120)
Target sequence (P40261 whole entry, looked up): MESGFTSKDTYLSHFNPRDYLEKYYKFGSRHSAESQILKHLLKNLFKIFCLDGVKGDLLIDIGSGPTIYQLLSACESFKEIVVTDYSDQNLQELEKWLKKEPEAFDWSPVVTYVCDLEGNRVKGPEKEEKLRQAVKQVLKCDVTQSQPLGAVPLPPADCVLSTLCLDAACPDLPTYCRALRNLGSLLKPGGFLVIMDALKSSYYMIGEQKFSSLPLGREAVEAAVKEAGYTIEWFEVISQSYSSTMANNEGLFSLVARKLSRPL
Numbers without * were called inactive; i = inactive; ? = inconclusive; / = no result shown; [ ] = dose if it differs, or a comment. The entries come from a sample that favours hits as a whole. Unless noted, calls come from the whole dose curve; as a rule, active = well fitted curve in the direction sought with a large enough effect; inconclusive = small, poorly fitted or top-dose-only effect, or another doubt; inactive = no such curve, though single readings can be large; an effect the other way counts as inactive or inconclusive.

SMILES | FH mod | NTMT1 inh | others
c1nc(NCCc2cnc[nH]2)c2ccc(-c3ccc4c(c3)OCO4)cc2n1 | / | -18% | DYRK1A inh-1=23µM*
O=C(c1ccc2c(c1)ncn2-c1cccc(C(F)(F)F)c1)N1CCCCC1 | / | 0%[57.5 µM] | HSD17B4 inh=-12%;ALDH1A1 counter=?
COc1cc(N2CCN(C(C)=O)CC2)ccc1Nc1ncc(Cl)c(Nc2ccc(N3CCN(C(C)=O)CC3)cc2OC)n1 | -11% | 20µM* | NNMT inh=?
Cc1cccc(CNc2ncnc3ccc(-c4cccc(C)c4)cc23)c1 | / | -1%
CCNC(=O)c1ccc(-c2ccc3ncnc(NCc4ccc(C)o4)c3c2)o1 | / | ? | CLK4 inh-1=0.52µM*;CLK4 inh-2=1.4*;DYRK1A inh-2=6.3µM*;CLK2 RBC=4.2µM*;CLK3 inh=i;DYRK1B RBC=6.7µM*;CLK1 inh=5.4µM*
COc1cc(N2CCC(N3CCN(C)CC3)CC2)ccc1Nc1ncc(Cl)c(-c2c[nH]c3ccccc23)n1 | ? | 20µM* | NNMT inh=?
CN(CC1CCCO1)c1ncnc2ccc(-c3ccc4c(c3)OCO4)cc12 (stereo unspecified) | / | 10% | CLK4 inh-1=0.058µM*
CC(=O)c1ccc(-c2ccc3ncnc(NCc4ccc(C)o4)c3c2)o1 | / | ? | CLK4 inh-1=0.29µM*;CLK4 inh-2=0.56*;DYRK1A inh-2=5.8µM*;CLK2 RBC=6.9µM*;CLK3 inh=i;DYRK1B RBC=10µM*;CLK1 inh=7µM*
C/C(=N\N=C(N)N)c1cc(NC(=O)CCCCCCCCC(=O)Nc2cc(/C(C)=N/N=C(N)N)cc(/C(C)=N/N=C(N)N)c2)cc(/C(C)=N/N=C(N)N)c1 | -3% | 5.6µM* | NNMT inh=?
CC(=O)Nc1ccc(CNc2ncnc3ccc(-c4c(C)noc4C)cc23)cc1 | / | 0%[57.5 µM]
O=C(c1cn(Cc2cncn2Cc2ccc(Br)cc2)cc1-c1cccc2ccccc12)N1CCOCC1 | -6% | 4%[57.5 µM]
CC(Nc1nc(-c2ccccc2C(F)(F)F)nc2ccccc12)c1ccc(-c2cccc(C(F)(F)F)c2)cc1 (stereo unspecified) | / | 14%
O=C(Nc1ccc(F)nc1)Nc1nnc(-c2ccncc2)s1 | / | -1%
Cc1csc(CNc2ncnc3ccc(-c4ccc5c(c4)OCO5)cc23)c1 | / | 2%[57.5 µM]
Cn1cc(-c2c[nH]c3ncnc(N4CCOCC4)c23)cn1 | 1% | -12%
Nc1c(S(=O)(=O)c2ccccc2)c2nc3ccccc3nc2n1-c1ccc(F)cc1 | ? | -16%[57.5 µM]
CN(Cc1ncc[nH]1)c1ncnc2ccc(-c3ccc4c(c3)OCO4)cc12 | / | ? | DYRK1A inh-1=0.73µM*
Cc1cc(CNc2ncnc3ccc(-c4ccc5c(c4)OCO5)cc23)c(C)o1 | / | ? | DYRK1A inh-1=0.37µM*;CLK4 inh-2=0.44*;DYRK1A inh-2=0.58µM*;CLK2 RBC=15µM*;CLK3 inh=i;DYRK1B RBC=4.9µM*;CLK1 inh=0.86µM*
C/C=C(\C)C(=O)O[C@H]1C[C@](C)(O)[C@H]2CC=C(C)[C@H]2[C@@H]2OC(=O)[C@H](C)[C@H]21 | -2%[53.3 µM] | ?
Cc1sc(C)c2c1C(=O)NS2(=O)=O | / | 6%
COc1cc2c(NC3CCN(C(C)C)CC3)nc(C3CCCCC3)nc2cc1OCCCN1CCCC1 | -16% | ? | NNMT inh=?
c1nc(NCC2CCCC2)c2cc(-c3ccc4c(c3)OCO4)ccc2n1 | / | ? | DYRK1A inh-1=0.065µM*
